Source: PubChem BioAssay (National Center for Advancing Translational Sciences (NCATS))
HEK293 tox – qHTS of GLP-1 Receptor Inverse Agonists: Cytotox Screen; HEK293 cAMP-luciferase reporter cells, luminescence, 24 h; Potency, µM (highest dose often 38.3 µM), for the others: top-dose activity change, negative = inhibition, usual class: inhibitors; 410,000 tested, 0.13% active;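 further: loss of luciferase light is scored as toxicity; potency means the concentration at half of the fitted maximal effect; on the % scale 0 is the no-effect control and ±100 the full control effect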
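MLSMR compounds, 24 hr on cells at 37 deg C/5% CO2; luminescence after luciferase reagent (12 min RT). Inhibition counted as the undesired cytotoxic outcome.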
PTHR1 agonist – qHTS for PTHR1 Agonists: Primary Screen. Parathyroid hormone/parathyroid hormone-related peptide receptor (Homo sapiens), Q03431. HEK293 GP2 PTHR1 cells, GloSensor cAMP luminescence, 1 h. Potency, µM (top dose mostly 115 µM), for inactives: at the top dose activation, hits mostly activators. 410,000 tested, 0.075% active. AID 743266, 2014; further: potency means the concentration at half of the fitted maximal effect; nearly all actives have a fitted effect of over 55% in size
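HEK-293-derived GP2 cells expressing PTHR1 and a GloSensor cAMP reporter, 3,000/well, plated overnight, given luciferin plus IBMX (each 0.5 mM as added) for 1 h at 37 °C, then compound for 1 h at 37 °C. Luminescence was read after 15 min at room temperature.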
TRPML1 inh – qHTS for Inhibitors of the Human Mucolipin Transient Receptor Potential 1 (TRPML1); 390,000 tested, 0.02% active; TRPML1-inducible cells, Ca2+ dye fluorescence, FDSS; stronger effect = lower value; inhibition of EC80 agonist-evoked calcium signal; activity change, negative = inhibition, % (test concentration not listed); in the data active means activity change below about -50%; inconclusive means between about -30% and that limit;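 further: stimulus is agonist 54-4 at its EC80 concentration; on the % scale 0 is the no-effect control and ±100 the full control effect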
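Tet-induced TRPML1-DL cells loaded with Ca8 no-wash calcium dye were read kinetically on FDSS. Compound addition was followed by EC80 agonist 54-4 (4 uM final); inhibition was read over 110 s.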
TRHR PAM – qHTS for Small Molecule Agonists and Allosteric Enhancers of Human TRH Receptor: Primary Screen for Enhancers; 360,000 tested, 0.66% active; Thyrotropin-releasing hormone receptor (Homo sapiens), P34981; TRHR cells, fluo-8 calcium fluorescence, EC20 TRH enhancement; enhancement, % at 2 µM; in the data active means enhancement above about 30%; further: 0% is about no effect
Target sequence (P34981 whole entry, looked up): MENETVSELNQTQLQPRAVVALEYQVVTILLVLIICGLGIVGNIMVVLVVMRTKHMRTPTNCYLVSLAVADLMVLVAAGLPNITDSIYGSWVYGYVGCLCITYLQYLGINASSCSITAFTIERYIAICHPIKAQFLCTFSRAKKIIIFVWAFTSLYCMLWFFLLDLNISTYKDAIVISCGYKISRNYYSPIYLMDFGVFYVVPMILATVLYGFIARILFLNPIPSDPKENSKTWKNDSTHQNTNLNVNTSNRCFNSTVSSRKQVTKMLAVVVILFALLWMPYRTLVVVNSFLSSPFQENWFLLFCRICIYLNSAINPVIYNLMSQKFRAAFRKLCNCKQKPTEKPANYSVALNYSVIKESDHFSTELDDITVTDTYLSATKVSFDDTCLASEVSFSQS
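Enhancer read-out: after compound pinning and an initial kinetic agonist-mode read, an EC20 of TRH (10 nM final) was injected and fluo-8 calcium signal (Ex 480/Em 530) followed at 1 s/cycle for 100 cycles in TRHR-expressing cells.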
TRHR ag – qHTS for Small Molecule Agonists and Allosteric Enhancers of Human TRH Receptor: Primary Screen for Agonists; Thyrotropin-releasing hormone receptor (Homo sapiens), P34981; TRHR cells, calcium flux fluo-8, FDSS agonist mode; activation, % at 2 µM; 360,000 tested, 0.18% active; AID 493084, 2011; in the data active means activation above about 30%; further: 0% is about no effect
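Fluo-8-loaded TRHR cells; 10 s baseline, compound added, kinetic Ca2+ fluorescence read 1/s, agonist mode.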
TRPML1 agonist – qHTS for Agonists of the Human Mucolipin Transient Receptor Potential 1 (TRPML1) | Mucolipin-1 (Homo sapiens), Q9GZU1 | TRPML1-expressing cells, Ca2+ dye fluorescence, FDSS | activation, % (concentration not given with the values) | 410,000 tested, 0.12% active; in the data active means activation above about 50%; inconclusive means mostly about 30% to 49%; further: 0% is about no effect
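Agonist activity was taken from a 110 s kinetic Ca2+ dye read on the FDSS after pinning compounds onto TRPML1-DL cells. The cells were seeded at 1,500/well with Tet inducer, incubated about 16 h, then dye-loaded at room temperature.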
An asterisk follows results filed as active; i = inactive; ? = inconclusive; / = no result shown; ! = not active in a repeat; [ ] = dose if it differs, or a comment. Most compounds without a hit are left out; they make up all but 0.93% or so of the library. Unless noted, the call rests on the fitted dose curve; in most records, active means well fitted curve in the direction sought with a large enough effect; inconclusive means small, poorly fitted or top-dose-only effect, or another doubt; inactive means no such curve, though single readings can be large; an effect the other way counts as inactive or inconclusive.

SMILES | HEK293 tox | PTHR1 agonist | TRPML1 inh | TRHR PAM | TRHR ag | TRPML1 agonist
COc1cc(C(=O)c2ccccc2)c([N+](=O)[O-])cc1OC | -6.6% | -0.8% | -4.9 | -4.4 | -0.8 | -0.2
C=CC(=O)N1C/C(=C/c2ccc(Cl)cc2)C(=O)/C(=C\c2ccc(Cl)cc2)C1 | 3.16µM* | -36.9% | 76.0 | / | / | 1.0
CN(C)c1ccc(N=Nc2nc3ccccc3n2C)cc1 | 5.01µM* | -39.3% | 25.1 | -1.2 | 0.3 | 4.0
COc1ccc(C(=O)n2nc(C)cc2C)cc1Br | 12.0% | 18.9%[57.5 µM] | 15.0 | -3.4 | 0.0 | 1.1
CCOC(=O)c1cnc(-n2nc(C)cc2C)nc1Nc1ccc(C)cc1 | ? | i | -9.7 | 0.4 | 0.2 | -0.2
Cc1ccc(C)c(N2CCN(S(=O)(=O)c3csc(C(N)=O)c3)CC2)c1 | -6.3% | -9.8% | 1.2 | 32.2*! | -2.6 | 0.8
C=C1NN(Cc2ccc(OC)cc2)C(=O)N1c1ccccc1 | / | / | / | / | / | -0.6
Cc1csc(N=Nc2ccc(N(C)C)cc2)[n+]1[O-] | 3.98µM* | -33.1% | -5.0 | / | / | -0.2
C=CCc1cc(F)c(S(=O)(=O)N2CCN(S(=O)(=O)c3ccc4c(c3)OCCO4)CC2)cc1F | / | / | / | -2.0 | -2.2 | /
COc1ccc(N/C(N)=N/c2nc(C)cc(C)n2)cc1 | -1.4% | i | -3.2 | / | / | ?
CC(NC1=CC(=O)c2cccnc2C1=O)C(O)c1ccccc1 (centres undefined) | 11.2µM* | -28.3% | 35.5 | / | / | -0.2
CCOc1ccc(OCC)c(S(=O)(=O)n2cnc(C)c2)c1 | -15.1% | -4.0% | 19.4 | 32.0* | -0.4 | 0.4
Cc1ccc(C(=O)NNC(=O)CCOc2cccc(C)c2)cc1 | -12.2% | -10.2% | 15.1 | 1.2 | -0.3 | 6.2
O=C(NC(=S)Nc1cccc2cc(O)ccc12)c1ccco1 | -13.9% | i | -59.2* | 0.7 | -0.8 | 2.1
Clc1cccc(/C=N/Nc2ncnc3ccccc23)c1 | -29.6% | -76.9%[57.5 µM] | 6.0 | 31.0* | -0.2 | 0.8
O=C(NCCN1CCOCC1)C(=O)NCC1CCCO1 (centres undefined) | -6.5% | i | -5.8 | 34.1* | 0.0 | 0.1
Cc1[nH]c2ccccc2c1C(=O)CNc1ccc(Br)cc1 | / | / | / | / | / | 1.9
O=C(CCN1C(=O)CSc2ccccc21)Nc1ccc(OC(F)(F)F)cc1 | -7.2% | -31.7% | -6.2 | 33.3* | -0.2 | 0.5
CC1=C(c2ccc(C)c(C)c2)S(=O)(=O)N=C1N1CCC(C(=O)NCc2ccc(C)o2)CC1 | -5.6% | -5.4% | -12.1 | 30.5* | -0.2 | 3.1
Cc1cccc(C2NC(=O)c3ccccc3O2)c1 (centres undefined) | -12.0% | -6.0% | -2.7 | -2.4 | -0.1 | 0.5
COC(=O)c1cc(S(=O)(=O)N2CCN(c3ccccc3)CC2)c[nH]1 | -2.3% | -7.0% | 29.2 | -2.5 | 0.8 | -0.3
COc1ccc(Nc2c3c(nc4ccc(NC(=O)c5ccc(F)cc5)cc24)CCCC3)cc1OC | -6.8% | -22.0% | 0.7 | 42.5* | -1.5 | -0.9
Cc1ccc(C)c(OCc2cc(C(=O)NC3CCN(Cc4ccccc4)CC3)no2)c1 | 0.0% | -35.2% | 3.9 | 7.2 | 1.7 | 0.0
Cc1cc(C)nc(/N=C(\N)Nc2ccc(CC(=O)OC(C)C)cc2)n1 | -0.7% | -26.0% | 11.7 | -8.0 | 12.8 | 68.4*
COCCNC(=O)CN(C(=O)CCC(=O)Nc1ccccn1)c1ccc(F)cc1 | 3.1% | -4.1% | 13.3 | 33.4* | 0.0 | -0.6
SMILES | HEK293 tox | PTHR1 agonist | TRPML1 inh | TRHR PAM | TRHR ag | TRPML1 agonist
CCN(CC)C(=O)c1sc(NC(=O)c2nc3ncccn3n2)c(C(=O)OC)c1C | 0.0% | -7.0% | -19.9 | 32.0* | -1.2 | 1.0
CCc1cc2cccc(C)c2nc1SCC(=O)Nc1cc(C)on1 | 18.0% | -17.7% | 9.0 | 39.6* | 0.4 | 4.0
O=C(/C=C/c1ccccc1)C1=C(O)C(=O)N(CCO)C1c1ccc2c(c1)OCO2 (centres undefined) | -0.6% | -7.0% | 28.7 | 36.2* | -1.0 | -0.4
CC1Nc2ccccc2C(=O)N1NS(C)(=O)=O (centres undefined) | 13.2% | -1.8% | 3.5 | 33.4* | 0.3 | -0.5
CC(C)Sc1nc2c(c(=O)[nH]1)C(c1cccs1)C1=C(CC(C)(C)CC1=O)N2 (centres undefined) | -0.9% | i | 29.6 | 33.0* | -0.4 | 1.9
CC(=O)Nc1ccccc1C | 1.6% | -8.0% | 29.0 | 2.0 | -0.1 | 0.7
N#C/C(=C\c1cc(Br)c(O)c(Br)c1)c1nc2ccccc2c(=O)[nH]1 | 12.7% | i | 7.5 | 20.3 | 78.1* | 1.9
CC(=O)c1cccc(N(CC(=O)Nc2ccccc2C(=O)N2CCCC2)S(C)(=O)=O)c1 | 4.0% | -3.9% | 3.2 | 54.6* | 0.2 | -0.4
CCc1ccc(NC(=O)C/C(C)=N/NC(=O)COc2ccc(C)cc2Br)cc1 | 0.0% | i | 25.2 | 6.0 | -0.3 | 0.4
C=CCCN(Cc1ccc(OC)cc1)S(=O)(=O)c1ccccc1Br | / | / | 80.9 | / | / | 3.7
C[N+]1(CC(=O)c2cccc([N+](=O)[O-])c2)CCOCC1 | / | / | / | / | / | -0.1
COc1ccc(CN(Cc2ccccc2)C(=O)Nc2ccccc2)cc1COc1ccc(NC(C)=O)cc1 | / | / | / | / | / | 0.1
C=CCn1c(=N)n(CC(=O)c2ccc(Br)cc2)c2ccccc21 | -2.3% | -16.4% | 1.3 | -3.0 | -0.1 | 2.4
Cc1cc(SCC(=O)OC/C(O)=C(\C#N)c2nc3ccccc3[nH]2)c(C)cc1Br | ? | -8.0% | 4.0 | -7.3 | 0.5 | -0.3
COC(=O)C(C(=O)OC)C(C(C)C)C(C(=O)OC)C(=O)OC | -5.6% | i | -10.6 | 39.8* | 0.4 | -0.8
